# Source: PubChem BioAssay (several laboratories)
# Neddyl block = inhibitors of human cullin neddylation | TR-FRET cullin neddylation, biochemical | calls only at 25 µM | 0.58% of 360,000 active; in the data active means inhibition above about 36%
# proKLK7 act = activates the human kallikrein-7 zymogen; purified proKLK7, EDANS-DABCYL substrate fluorescence; 100% is mature enzyme control, 0% vehicle; activation, % at 7 µM; 0.9% of 370,000 active;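 active means activation above the mean of all tested compounds plus 3 SD, computed per campaign excluding outliers beyond control limits, cut at about 13% in these data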
# Target sequence (P49862 whole entry, looked up): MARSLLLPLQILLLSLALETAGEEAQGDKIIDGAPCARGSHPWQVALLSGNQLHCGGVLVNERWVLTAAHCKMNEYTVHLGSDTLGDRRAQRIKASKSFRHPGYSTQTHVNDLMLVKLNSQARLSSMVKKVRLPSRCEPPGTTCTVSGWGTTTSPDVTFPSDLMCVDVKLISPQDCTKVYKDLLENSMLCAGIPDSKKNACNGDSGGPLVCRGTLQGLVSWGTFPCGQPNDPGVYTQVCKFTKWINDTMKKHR
# FAS-TE inh = blocks the thioesterase domain of human fatty acid synthase; P49327; recombinant FAS-TE, OMFH fluorogenic substrate, fluorescence endpoint; inhibition, % at 15 µM; 0.67% of 360,000 active; AID 602261;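 active means compounds whose normalised, plate-corrected inhibition of enzyme fluorescence in the single-dose primary screen is 50% or more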;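 further: 0% = DMSO with enzyme and 100% = substrate without enzyme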
# PfG6PD inh = PfG6PD (Plasmodium falciparum) enzyme inhibition. inhibition, % at 20 µM. AID 504690. PfGluPho enzyme, NADPH resazurin-diaphorase fluorescence. 0.78% of 350,000 active;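 active means inhibition reaching at least a set limit at 20 µM in the primary screen, cut at about 59% in these data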;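 further: 0% = DMSO wells with substrate and 100% = DMSO wells lacking glucose-6-phosphate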
# PfGluPho conf = confirmation of Plasmodium falciparum G6PD inhibitors | shares compounds with PfG6PD inh | recombinant PfGluPho, NADPH-diaphorase-resazurin fluorescence | inhibition, % at 20 µM | 34% of 2,400 active;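 active means inhibition of at least 50% at 20 µM in any single replicate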;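 further: 0% = DMSO with substrate and 100% = DMSO lacking glucose-6-phosphate substrate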
# Diaphorase 10uM = inhibits diaphorase or oxidizes, flagging false PfG6PD hits; diaphorase-coupled resazurin reduction, fluorescence, NADPH 10 uM; inhibition, % at 20 µM; 39% of 820 active; shares compounds with PfG6PD inh;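 active means average inhibition reaching 50% or more with the compound at 20 µM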;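 further: resorufin red fluorescence formed as diaphorase reduces resazurin using NADPH; 0% = DMSO with enzyme and 100% = DMSO without enzyme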
# Diaph ctr 30uM = diaphorase inhibition or oxidation at 30 uM NADPH; shares compounds with PfG6PD inh; Diaphorase/resazurin coupled assay, resorufin fluorescence; inhibition, % at 20 µM; 29% of 820 active;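 active means inhibition averaging 50% or more, tested at 20 µM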;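 further: 0% = DMSO with enzyme and 100% = DMSO wells lacking diaphorase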
# Active calls of the source: *; i = inactive; . = not tested or not shown. A selection: hits, their analogues and other compounds. The true share with any hit is near 2.7%.
SMILES,Neddyl block,proKLK7 act,FAS-TE inh,PfG6PD inh,PfGluPho conf,others
C=CCN(Cc1ccccc1)C(C#CC(=C)C)Cc1ccccc1 (stereo not given),.,0.0,.,.,.,
COCCNc1nc(Oc2ccccc2)c2sccc2n1,i,0.2,-0.3,.,.,
CN1c2cccc3cccc(c23)N(C)C1(C)C,.,-38.2,1.3,70.8*,39.3,
Cc1cc(-c2n[nH]c(=S)n2N=Cc2cccc(Oc3ccccc3)c2)n[nH]1,.,-0.1,.,.,.,
O=C(C1CCCN1S(=O)(=O)c1cccs1)N1CCc2ccccc2C1 (stereo not given),.,-1.0,.,.,.,
Oc1c(N=Nc2ccccc2)sc2ccccc12,i,0.2,-1.5,60.2*,13.0,
NC(=O)c1ccc(N2CCN(c3ccc(O)cc3)CC2)c([N+](=O)[O-])c1,i,0.7,-8.9,66.0*,22.5,
COC(=O)[C@]12C[C@H](CC(=O)NCc3cccs3)C(=O)N(Cc3ccco3)C1=C[C@H](C1CCCC1)O[C@@H]2C,.,0.3,.,.,.,
Cc1csc(NC(=O)c2cc3c(s2)CCCC3)n1,i,1.0,-0.2,61.9*,8.8,
O=c1c2ccccc2sn1-c1nccs1,i,-0.9,-2.0,112.4*,114.6*,Diaphorase 10uM=-25.4;Diaph ctr 30uM=-24.3
O=C1C=CC(=Nc2cccc3c2C(=O)c2ccccc2-3)O1,i,.,-2.5,-13.5,.,
Nc1nc(Sc2ccc([N+](=O)[O-])c3nonc23)c2[nH]cnc2n1,i,0.3,-21.2,121.8*,109.1*,Diaphorase 10uM=96.9*;Diaph ctr 30uM=84.5*
O=C(Nc1ccc(Br)cc1)c1cc2ccccn2n1,i,0.2,2.1,71.2*,28.6,
CSc1cc(-c2ccccc2)[nH]c(=O)c1C#N,i,-9.7,-1.1,-22.0,.,
CCOc1ccc(-c2nnc(SCc3nnc(-c4ccccc4)o3)n2-c2ccccc2F)cc1,i,-0.1,4.2,84.6*,37.4,
Cc1ccc(S(=O)c2ccc([N+](=O)[O-])c3nonc23)cc1 (stereo not given),i,-0.8,-21.5,117.1*,102.8*,Diaphorase 10uM=11.1;Diaph ctr 30uM=11.0
CC1COCC(C)N1C1=C(Cl)C(=O)c2ccccc2C1=O (stereo not given),i,0.9,30.3,75.2*,64.0*,Diaphorase 10uM=27.6;Diaph ctr 30uM=23.8
Cc1cc(C)c(C#N)c(=N)o1,i,-0.9,-5.6,66.5*,46.9,
CCOc1cccc(CNc2ccc(O)cc2)c1OCc1ccc(Cl)cc1Cl,i,-0.2,18.5,69.4*,26.1,
CCN(CC)c1ccc(NC(=O)COc2ccccc2C)cc1S(=O)(=O)Nc1ccccc1OC,i,0.2,29.9,60.6*,23.1,
CCOCC(=O)Nc1nnc(COc2ccc(Cl)cc2)s1,i,0.4,1.4,62.1*,15.4,
CC(C)NC(=O)OC1CC2CC1[C@H]1CCCCN1C2=O (stereo not given in full),i,-0.3,-9.9,.,.,
O=c1[nH]cnc2nn(-c3ccccc3)nc12,.,-2.6,-13.4,-2.9,.,
COc1cc2c(cc1OC)C(Cc1ccccc1[N+](=O)[O-])=NCC2,i,2.0,-2.1,44.5,-24.6,
O=c1c2cccc(Cl)c2nc2n1Cc1ccccc1-2,i,0.0,5.6,77.7*,42.7,
SMILES,Neddyl block,proKLK7 act,FAS-TE inh,PfG6PD inh,PfGluPho conf,others
O=C(CSc1nnc(-c2ccncc2)n1-c1ccccc1)Nc1cccc2ccccc12,.,0.5,.,.,.,
O=C(C1CCCN(S(=O)(=O)c2ccc(Br)s2)C1)N1CCN(Cc2ccccc2)CC1 (stereo not given),.,1.3,.,.,.,
COc1ccc([N+](=O)[O-])cc1NC(=O)CCN1CCOCC1,i,-0.6,9.9,7.5,.,
CCOC1=C2[C@@H](CN(S(=O)(=O)c3ccc(C)cc3)[C@H]2c2ccccc2)[C@H]2C(=O)N(c3ccccc3)C(=O)[C@H]2C1,i,-0.1,28.3,.,.,
Brc1cccc(Nc2nc(-c3cccnc3)cs2)c1,i,0.1,18.3,59.6*,-14.0,
CCc1[nH]c(=S)c(C#N)c2c1CCCC2,i,-0.5,-6.3,66.2*,41.2,
CCNc1cc(S(=O)(=O)C(F)(F)F)ccc1N,i,0.1,-3.2,71.7*,41.8,
CCN(CC)S(=O)(=O)c1ccc2oc(Nc3ccc(OC)cc3)nc2c1,i,0.3,16.5,15.9,.,
N#CCC[C@H]1CC[C@]2(CCCN(C(=O)c3ccno3)C2)O1,.,-0.1,.,.,.,
C[C@]12c3[nH]c4ccc(Cl)cc4c3CCN1C(=O)[C@@H](CC(=O)NCCN1CCOCC1)C[C@@H]2C(=O)N1CCOCC1,i,0.1,-11.5,-3.1,.,
Cc1nn(-c2ccccn2)c2c1C(=O)C(Br)CC2 (stereo not given),i,.,-2.2,89.7*,-1.3,
COc1ccc([N+](=O)[O-])cc1COc1cc(C)cc2oc(=O)cc(-c3ccccc3)c12,i,0.0,16.6,85.6*,28.0,
CC(=O)NC(Cc1ccc2c(c1)OCO2)C(=O)N1CCCN(C(C)=O)CC1 (stereo not given),.,0.0,.,.,.,
CCN(CC)C(=O)c1cccc(-c2csc(C(O)(c3ccccc3)C(F)(F)F)n2)c1 (stereo not given),i,0.2,9.3,.,.,
Cc1ccccc1C(=O)N(Cc1ccccn1)CC1CCCO1 (stereo not given),.,0.2,.,.,.,
O=c1[nH]c(=O)c2cc([N+](=O)[O-])cc([N+](=O)[O-])c2[nH]1,i,-0.1,2.2,1.6,.,
CCS(=O)(=O)c1cc([N+](=O)[O-])c(Sc2ccccc2NC(C)=O)s1,i,-0.1,4.0,61.9*,-8.5,
COc1cc(NCCCn2cnc(C(=O)Nc3ccc(C)c(C)c3)n2)cc(OC)c1OC,i,0.6,-7.0,73.5*,61.4*,Diaphorase 10uM=-17.0;Diaph ctr 30uM=-16.3
CSC1=C(C#N)C(c2ccccc2Cl)C2=C(N1)c1ccccc1C2=O (stereo not given),i,5.8,27.5,3.4,.,
CN1CCN(C2=C(Cl)C(=O)c3ccccc3C2=O)CC1,i,-0.2,23.3,106.9*,74.7*,Diaphorase 10uM=73.7*;Diaph ctr 30uM=77.0*
O=c1cc(-c2ccccc2)nc2n1Cc1ccccc1-2,i,0.7,-5.0,7.3,.,
NS(=O)(=O)c1ccc(Nc2nc(-c3ccc(O)cc3)cs2)cc1,i,-0.2,15.3,70.0*,10.9,
CCc1ccc(C2CC(=O)N3CN(c4ccccc4)CSC3=C2C#N)cc1 (stereo not given),i,0.1,9.3,77.7*,9.1,
COC(=O)[C@@]12CCCCC3=C1N(CCC3)C(=O)[C@H]2CC(=O)N1CCN(C(=O)c2ccco2)CC1,.,0.0,.,.,.,
COC(=O)CCC(=O)OC1(C)C(=O)C=C2C=C(C3CC3)N(c3ccccc3)C=C2C1=O (stereo not given),i,1.6,-1.6,66.5*,37.1,
Cc1ccn2c(Cc3ccccc3)c(-c3ccc(Br)cc3)nc2c1,i,-0.1,25.8,108.1*,25.0,
Cn1sc2ccccc2c1=O,i,0.6,-6.1,91.4*,52.0*,Diaphorase 10uM=-13.1;Diaph ctr 30uM=8.3
Cc1cccc(NC2=C(NC(=O)c3ccccc3)C(=O)c3ccccc3C2=O)c1,i,-0.5,9.1,83.5*,68.6*,Diaphorase 10uM=41.4;Diaph ctr 30uM=40.6
CN[C@H]1C[C@H]2c3[nH]c4cccc(-c5cccc(F)c5)c4c3CCN2C(=O)[C@H]1[C@H](C)O,.,-5.6,.,.,.,
